Measurements from publication PMC5540273 (PLoS ONE, 2017).

Assays:
Settings in all cases: concentration: 1 μM, replicates: in singlicate; n = 1
[1] = system: T1, NIM1
T1 construct: gene MGC42105

[2] = system: NLK
[3] = system: T2, OSR1
T2 construct: gene OXSR1

[4] = system: PAK1
[5] = system: PAK2
[6] = system: PAK3
[7] = system: PAK4
[8] = system: PAK6
[9] = system: PAK7
[10] = system: T3, PCTK1
T3 construct: gene CDK16

[11] = system: T4, PCTK2
T4 construct: gene CDK17

[12] = system: T5, PCTK3
T5 construct: gene CDK18

[13] = system: PDGFRA
[14] = system: PDGFRB
[15] = system: PDPK1
[16] = system: PFTAIRE2
[17] = system: T6, PFTK1
T6 construct: gene CDK14

[18] = system: PHKG1
[19] = system: PHKG2
[20] = system: PIK3C2B
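Also: KINOMEscan kinase panel screen.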

| Compound | %Inh [1] [%] | %Inh [2] [%] | %Inh [3] [%] | %Inh [4] [%] | %Inh [5] [%] | %Inh [6] [%] | %Inh [7] [%] | %Inh [8] [%] | %Inh [9] [%] | %Inh [10] [%] | %Inh [11] [%] | %Inh [12] [%] | %Inh [13] [%] | %Inh [14] [%] | %Inh [15] [%] | %Inh [16] [%] | %Inh [17] [%] | %Inh [18] [%] | %Inh [19] [%] | %Inh [20] [%] |
| --- | --- | --- | --- | --- | --- | --- | --- | --- | --- | --- | --- | --- | --- | --- | --- | --- | --- | --- | --- | --- |
| Cc1ccc(O)cc1Nc1ccnc2cc(-c3ccc(CN4CCCCC4)o3)ccc12 [GW557777] | 0 | 19 | 0 | 24 | 23 | 0 | 13 | 21 | 7 | 0 | 0 | 8 | 95.3 | 99.7 | 0 | 0 | 15 | 9 | 7 | 0 |
| CNc1nccc(-c2ccc3c(N)n[nH]c3c2)n1 [GSK2206003] | 15 | 14 | 18 | 4 | 9 | 48 | 4 | 5 | 9 | 0 | 19 | 18 | 13 | 77 | 62 | 16 | 10 | 6 | 43 | 0 |
| N#Cc1cnc2cc(-c3cnc(CNCCN4CCOCC4)s3)ccc2c1Nc1ccc(Oc2ccccc2)cc1 [GW664114] | 12 | 0 | 0 | 10 | 0 | 21 | 0 | 10 | 2 | 28 | 11 | 18 | 0 | 24 | 0 | 22 | 18 | 0 | 0 | 0 |
| N#CC1(c2cccc(C(=O)Nc3cccc(Oc4ccc5nc(NC(=O)C6CC6)sc5n4)c3)c2)CC1 | 0 | 0 | 0 | 3 | 27 | 0 | 0 | 15 | 0 | 0 | 0 | 1 | 99.7 | 100 | 49 | 0 | 9 | 0 | 19 | 0 |
| Cc1ccc(O)cc1Nc1ccnc2ccc(C(C)(C)C)cc12 [GW856805] | 52 | 1 | 30 | 23 | 50 | 0 | 17 | 34 | 2 | 12 | 14 | 5 | 64 | 62 | 52 | 12 | 21 | 24 | 0 | 23 |
| CN(C)CCNS(=O)(=O)c1ccc(-c2ccnc3[nH]ccc23)cc1 [GSK977620] | 13 | 20 | 30 | 34 | 32 | 71 | 56 | 64 | 58 | 7 | 0 | 0 | 0 | 54 | 0 | 6 | 0 | 25 | 7 | 0 |
| Cl.N#CCc1ccc(Nc2nccc(Nc3ccc(Oc4ccccc4)cc3)n2)cc1 [GW639905] | 14 | 0 | 11 | 0 | 10 | 47 | 0 | 0 | 0 | 0 | 0 | 8 | 31 | 99.6 | 17 | 4 | 0 | 0 | 0 | 0 |
| c1ccc(Oc2ccc(Nc3ccnc4cc(-c5ccc(CN6CCCCC6)o5)ccc34)cc2)nc1 [GW567143] | 69 | 13 | 4 | 16 | 16 | 33 | 0 | 0 | 8 | 0 | 0 | 11 | 82 | 98.6 | 0 | 7 | 9 | 5 | 0 | 0 |
| COc1cc(Nc2nccc(N3CCC(NC(=O)Nc4ccc5c(c4)OCO5)C3)n2)cc(OC)c1OC (centres unmarked) [GSK1379766] | 4 | 0 | 0 | 0 | 0 | 0 | 0 | 0 | 4 | 16 | 38 | 31 | 11 | 60 | 0 | 8 | 0 | 0 | 0 | 8 |
| COc1cccc(CC(=O)N2CCc3cc(-c4cn(C)c5ncnc(N)c45)ccc32)c1 [GSK2608899] | 0 | 5 | 6 | 13 | 4 | 50 | 2 | 0 | 18 | 3 | 0 | 4 | 88 | 99.2 | 20 | 12 | 0 | 0 | 0 | 83 |
